# Measurements from PubChem BioAssay.
# Calls of active or inactive are those of the source. Rule as the data show it: active = inhibition above about 25%; inactive = the rest.
# Experiment: repression of VP16-driven luciferase reporter – cell-based, luminescence, high throughput, counter-screen for SRC1 inhibitor project (AID 588824)
# Details: cell-based VP16 transactivation luciferase luminescence; at 3.6 µM; stronger effect = higher value
row,Compound,inhibition
1,O=C(Cc1cccs1)N(CC1CCCO1)C1(C(=O)NC2CCCCC2)CCCCC1 (centres undefined),14.9% (inactive)
2,C=C(C)c1cccc(C(C)(C)NC(=O)N(Cc2ccccc2)Cc2ccco2)c1,-0.46% (inactive)
3,CC(=O)c1c(C)n(-c2ccc(C)cc2)c2ccc(O)cc12,19.8% (inactive)
4,Cc1cn(Cc2ccccc2Cn2cc(C)c(=O)[nH]c2=O)c(=O)[nH]c1=O,-5.61% (inactive)
5,COc1ccc(CNC(=O)c2cc3c(C)nc4ccccc4c3o2)c(OC)c1,22.3% (inactive)
6,COc1ccc(NC(=O)CCn2c(=S)[nH]c3ccccc3c2=O)cc1,0.97% (inactive)
7,CC(=O)c1cccc(NC(=O)COc2cc3oc(=O)c(CC(C)O)c(C)c3cc2Cl)c1 (centres undefined),22% (inactive)
8,CC(Oc1ccc(F)cc1)C(=O)Nc1cc(S(=O)(=O)N2CCCCC2)ccc1N1CCOCC1 (centres undefined),6% (inactive)
9,CN1CCN(c2nc(-c3cccs3)nc3ccccc23)CC1,10% (inactive)
10,Cc1cccc(C)c1NC(=O)C1(C)CCC(=O)N1c1cc(C(C)(C)C)nn1C (centres undefined),-5.42% (inactive)
11,CCn1c(=O)n(CC)c2cc(N3CCCC3)c(NC(=O)c3ccccc3OC)cc21,-7.42% (inactive)
12,CCCCCN(C(=O)CCC(=O)OCC(=O)N(CC#N)c1ccccc1)c1c(N)n(CCCC)c(=O)[nH]c1=O,1.44% (inactive)
13,Cc1ccc(OCC(=O)NNC(=O)c2ccc3c(=O)n4c(nc3c2)CCC4)cc1,-3.2% (inactive)
14,Cc1nn(CC(=O)N2CCN(c3cccc(C(F)(F)F)c3)CC2)c(=O)c2cccn12,8.52% (inactive)
15,O=C(Nc1ccc(OCC(F)(F)C(F)F)c(C(F)(F)F)c1)c1ccccc1O,6.93% (inactive)
16,CC(=O)c1ccc(S(=O)(=O)N2CCN(CCOc3ccc(Br)cc3)CC2)cc1,25.4% (active)
17,CN1CCc2c(OCc3ccc(F)cc3)cccc2C1=O,-7.17% (inactive)
18,COc1ccc(-c2[nH]ncc2CN2CCC(O)(c3ccc(Cl)cc3)CC2)cc1,10.8% (inactive)
19,CN1CCN(c2ccc(Cl)cc2NC(=O)CC2OC(=O)c3ccccc32)CC1 (centres undefined),-6.69% (inactive)
20,CC(C)(C)NC(=O)C1(C)CCC(=O)N1CCCn1ccnc1 (centres undefined),16.9% (inactive)

row,Compound,inhibition
1,COc1ccc(Nc2nc(-c3cccs3)nc3ccccc23)cc1S(=O)(=O)N1CCOCC1,-9.26% (inactive)
2,COc1cc(C(c2sc3nc(C)nn3c2O)N2CCc3ccccc3C2)cc(OC)c1OC (centres undefined),-0.57% (inactive)
3,O=S(=O)(c1cccc(C(F)(F)F)c1)N1c2ccccc2-n2cccc2C1c1cccnc1 (centres undefined),17.7% (inactive)
4,COc1ccc(-n2cc(-c3ccccc3)c3c(N4CCOCC4)ncnc32)cc1,-1.14% (inactive)
5,CN1c2ccccc2C2(C)CCCC3=Cc4cccc([N+](=O)[O-])c4OC312 (centres undefined),11.1% (inactive)
6,O=C(O)c1ccccc1-c1c2cc(I)c(=O)c(I)c-2oc2c(I)c(O)c(I)cc12,15.7% (inactive)
7,O=C(c1cc(COc2c(F)cccc2F)on1)N1CCC(c2ccncc2)CC1,19.7% (inactive)
8,COc1ccccc1NC(=O)NC1(C(=O)N2CCCCC2)CCCCC1,10.3% (inactive)
9,O=C1N=C(N2CCCC2)S/C1=C\C=C\c1ccccc1,-50.3% (inactive)
10,CC(O)c1nc2cc([N+](=O)[O-])ccc2n1Cc1ccccc1 (centres undefined),-6.35% (inactive)
11,CCN1CCN(S(=O)(=O)c2cc(OCC(=O)NC3CCCCC3)c(C)cc2Cl)CC1,31.1% (active)
12,O=C1NCCc2c1[nH]c1ccc([N+](=O)[O-])cc21,18.1% (inactive)
13,CCCc1cc(C(=O)N(C)CC(=O)Nc2ccc(OCC)c(OCC)c2)sc1C,17.3% (inactive)
14,Cc1csc(N=Cc2ccc([N+](=O)[O-])o2)n1,32.2% (active)
15,O=c1cc(N2CCN(c3ccccc3Cl)CC2)[nH]c(=O)n1Cc1ccc(F)cc1,16.8% (inactive)
16,Cc1c(/C(O)=C2\C(=O)C(=O)N(CCCN(C)C)C2c2ccccc2)cnn1-c1ccccc1 (centres undefined),-4.83% (inactive)
17,Cc1ccc(Oc2ccccc2NC(=O)CSCC(=O)Nc2cc(C)on2)cc1,16.1% (inactive)
18,COc1ccc(OCCN2CCN(C(=O)c3ccc(OC(F)F)c(OC)c3)CC2)cc1,2.73% (inactive)
19,CC1(C)CC(NCc2ccccc2)CCO1 (centres undefined),-4.92% (inactive)
